Screening results as filed in PubChem BioAssay.
Most compounds without a hit are left out; they make up all but 2.4% or so of the library.
AmpC inh no det – Promiscuous and Specific Inhibitors of AmpC Beta-Lactamase (assay without detergent) | P00811 | AmpC nitrocefin hydrolysis, absorbance 480 nm, no detergent | Potency, µM (series often up to 28.7 µM) | 71,000 compounds, 1.8% hits | AID 585, 2007
Target sequence (P00811 whole entry, looked up): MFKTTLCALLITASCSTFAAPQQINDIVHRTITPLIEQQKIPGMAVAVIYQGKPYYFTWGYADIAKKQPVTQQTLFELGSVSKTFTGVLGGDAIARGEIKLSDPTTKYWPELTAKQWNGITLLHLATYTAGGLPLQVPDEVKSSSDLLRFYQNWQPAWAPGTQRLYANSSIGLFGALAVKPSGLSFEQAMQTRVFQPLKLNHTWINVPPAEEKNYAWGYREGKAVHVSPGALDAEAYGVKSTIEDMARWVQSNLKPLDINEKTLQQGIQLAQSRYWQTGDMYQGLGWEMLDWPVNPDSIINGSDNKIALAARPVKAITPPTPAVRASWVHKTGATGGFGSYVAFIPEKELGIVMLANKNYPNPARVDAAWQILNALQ
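AmpC, 20 mM phosphate pH 7.0; 15 min cpd preinc, RT; start with nitrocefin (800 uM stock); A480 kinetic read, 20 s intervals, 4 min. No-enzyme wells = negative control.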
AmpC det inh – Promiscuous and Specific Inhibitors of AmpC Beta-Lactamase (assay with detergent). purified AmpC, nitrocefin hydrolysis with detergent. Potency, µM (highest dose often 28.7 µM). 71,000 compounds, 0.09% hits; active = well fitted curve in the direction sought with a large enough effect; inconclusive = small, poorly fitted or top-dose-only effect
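E. coli AmpC (5.3 nM) in 20 mM phosphate pH 7.0 with 0.01% Triton X-100, preincubated 15 min RT with compound; nitrocefin (2 uL of 800 uM stock) hydrolysis followed by 480 nm absorbance every 20 s over 4 min.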
Prx2 Sm inh – Schistosoma Mansoni Peroxiredoxins (Prx2); 65,000 compounds, 0.07% hits; Potency, µM; S. mansoni Prx2 activity coupled to TGR/GSH (TGR is thioredoxin glutathione reductase), NADPH fluorescence loss, qHTS; Schistosoma mansoni peroxiredoxin 2 (Prx2)
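Activity is read as the drop in NADPH fluorescence (365/450 nm), recorded every 30 sec for 8 min after H2O2 addition. Prx2 is coupled to TGR-driven NADPH oxidation through glutathione, in phosphate buffer pH 7.4.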
Anthrax LT inh – qHTS Assay for Anthrax Lethal Toxin Internalization. Cells, anthrax lethal toxin internalization, FRET ratio (460/530). Potency, µM (top dose mostly 40 µM), most hits filed as inhibitors. 70,000 compounds, 0.67% hits. AID 912, 2007; note: nearly all actives have a fitted effect of over 50% in size
Large screens that a line does not name were inactive; ! = not active in a repeat; [ ] = dose if it differs, or a comment. Unless noted, calls come from the whole dose curve.

Cc1nc2ccccc2c2oc(C(=O)N3CCN(C(=O)c4ccco4)CC3)cc12	none
CCOC(=O)C1=C(C)Nc2nnnn2C1c1ccc(OC)c(Br)c1 (configuration not stated)	AmpC inh no det 4µM[single pt active]
CCOC(=O)C1=C(N)Oc2ccc(Br)cc2[C@@H]1[C@@H](C#N)C(=O)OCC	Prx2 Sm inh 39, Anthrax LT inh inconclusive
CC1=C(C(=O)OC(C)C)C(c2ccncc2)n2ncnc2N1 (configuration not stated)	Anthrax LT inh inconclusive
CCOC(=O)N1CCN(C(=O)CSc2nnc(Cn3c(=O)sc4ccccc43)n2C)CC1	AmpC inh no det 4µM[single pt active]
Clc1ccccc1CNCC1CCC(CNCc2ccccc2Cl)CC1 (configuration not stated)	Anthrax LT inh 4µM
C=C1C[C@@]23C[C@]1(O)CC[C@@H]2[C@]12C=C[C@@H](O)[C@@](C)(C(=O)O1)[C@@H]2[C@@H]3C(=O)O	Anthrax LT inh inconclusive
CCc1ccc(C(=O)CSC2=C(C#N)C(c3ccco3)C(C(C)=O)=C(C)N2)cc1 (configuration not stated)	AmpC inh no det 13µM, Anthrax LT inh inconclusive (no result: Prx2 Sm inh)
Cc1cc(-n2c(SCC(=O)NCc3cccs3)nc3n[nH]c(C)c3c2=N)ccc1Cl	Anthrax LT inh 10µM
CC1CCC(NC(=O)c2cc3c(=O)n(C)c4ccccc4c3n2C)CC1 (configuration not stated)	AmpC inh no det 4µM[single pt active]
CCc1ccc(NC(=O)NCCN2CCc3ccccc3C2)cc1	none
COc1ccc(-c2nc(NC(=O)c3cc(C(C)(C)C)nn3C)sc2C)cc1	Anthrax LT inh 5µM
Cc1ccccc1N1C(=O)c2sc3nc4c(c(=O)n3c2C1=O)CCC4	Anthrax LT inh 13µM (no result: Prx2 Sm inh)
CCC(C)c1ccc2oc(-c3ccc(NC(=O)c4ncn[nH]4)cc3)nc2c1 (configuration not stated)	AmpC inh no det 13µM[single pt active], Anthrax LT inh inconclusive
O=c1cc(-c2ccc(Cl)c(Cl)c2)[nH][nH]1	AmpC inh no det 12.6µM[single pt active]
CCN(CC)CCn1c(-c2ccccc2)nc2c(NCc3ccccc3)nc(C)nc21	none (no result: Prx2 Sm inh)
O=P(O)(O)CCP(=O)(O)O	Anthrax LT inh inconclusive
CCCCCCCCCCCCCC(=O)O[C@H]1[C@@H](C)[C@@]2(O)[C@@H](C=C(CO)C[C@]3(O)C(=O)C(C)=C[C@@H]23)C2C(C)(C)[C@]21OC(C)=O (some centres not stated)	Anthrax LT inh inconclusive
O=C(O)[C@H](Cc1cnc[nH]1)N1C(=O)c2ccccc2C1=O	none
O=C(CSc1nnc(-c2ccc(Cl)cc2)n1Cc1ccco1)Nc1ccc2c(c1)OCCO2	AmpC inh no det active[single pt active], Anthrax LT inh inconclusive
COc1cccc(NC(=O)c2nnn(CCc3ccccc3)c2N)c1	AmpC inh no det 3.98µM[single pt active], Anthrax LT inh inconclusive
CC(=O)Nc1cccc(NC(=O)CSc2ncc(-c3ccc(Cl)cc3)n2Cc2ccco2)c1	Anthrax LT inh 13µM
CCOc1ccc(Cn2nnc(C(=O)NCc3ccc(OC)cc3)c2N)cc1	AmpC inh no det 3.98µM[single pt active]
C=CCSc1nnc(Cc2cc(=O)[nH]c(=O)[nH]2)n1-c1cc(C)ccc1C	none
O=C(O)[C@@H](O)[C@@H](O)[C@@H]1[O][Sb][O][C@@H]1CO	Prx2 Sm inh 0.855
CCC[C@@H]1O[C@@H]2C[C@@H]3[C@@H]4CCC5=CC(=O)C=C[C@@]5(C)[C@H]4[C@H](O)C[C@@]3(C)[C@@]2(C(=O)CO)O1	none
COC(C1CCCCC1)C(C)C(OCc1cccc(Br)c1)C(C)CO (configuration not stated)	none (no result: AmpC inh no det, AmpC det inh, Prx2 Sm inh)
O=C(O)C[C@H]1OCC=C2C[N@@+]3([O-])CC[C@]45c6ccccc6N[C@@H]4[C@@H]1[C@H]2C[C@H]53	none
Cc1ccc(-n2nc(-c3ccc(N)cc3)cc2N)cc1	AmpC inh no det 3.16µM[single pt active], Anthrax LT inh inconclusive
N#Cc1nc(-c2ccccc2F)oc1N1CCCC1	none
C[C@H](O)[C@H](O)[C@@H](O)c1cnc2nc(N)[nH]c(=O)c2n1	Anthrax LT inh inconclusive
COc1ccc(CC(=O)Nc2cccc(-c3nnc(-c4ccccc4)o3)c2)cc1OC	Anthrax LT inh 10µM
O=c1c(O)c(-c2ccc(O)c(O)c2)oc2cc(O)ccc12	AmpC inh no det 13µM!
OCCN1CCN(C(c2cccs2)c2ccc3cccnc3c2O)CC1 (configuration not stated)	AmpC inh no det 13µM, Anthrax LT inh inconclusive
COc1cccc(-c2csc(N3CCN(C(=O)C4CCCCC4)CC3)n2)c1	Anthrax LT inh 10µM
O=c1c(O)c(-c2ccc(O)cc2)oc2cc(O)ccc12	AmpC inh no det inconclusive, Anthrax LT inh inconclusive
Cc1nnc2ccc(N3CCN(c4ccccn4)CC3)nn12	AmpC inh no det 4µM[single pt active]
